What was measured:
Assay in all cases: DAPPL (digital affinity profiling via proximity ligation, sequencing); 10 mM Tris-HCl pH 7.5, 50 mM NaCl, 1 mM DTT, 4% glycerol, room temperature, 30 min; GST-TFs on glutathione beads, 16-mer random dsDNA library, 0.1% formaldehyde crosslink after washing; high values mean tight binding
FLI1 = biological target: T1, FLI1 (Homo sapiens, UniProt Q01543 1-452); details: protein: recombinant; tags: N-terminal GST; dsDNA, one strand shown
T1 sequence: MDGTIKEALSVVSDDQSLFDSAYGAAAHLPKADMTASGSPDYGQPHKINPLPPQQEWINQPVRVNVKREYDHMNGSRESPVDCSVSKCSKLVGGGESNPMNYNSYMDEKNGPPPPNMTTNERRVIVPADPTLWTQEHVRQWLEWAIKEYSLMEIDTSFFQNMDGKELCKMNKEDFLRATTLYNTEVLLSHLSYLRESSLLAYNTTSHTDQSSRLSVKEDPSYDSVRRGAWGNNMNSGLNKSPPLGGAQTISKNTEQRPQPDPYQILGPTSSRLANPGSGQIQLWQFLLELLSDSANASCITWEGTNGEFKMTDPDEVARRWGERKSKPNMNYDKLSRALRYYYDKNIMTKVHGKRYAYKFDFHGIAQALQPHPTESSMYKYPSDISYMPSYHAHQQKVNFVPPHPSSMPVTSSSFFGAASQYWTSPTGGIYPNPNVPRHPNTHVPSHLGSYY
Procedure, shortened: (§1)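 GST fusions of human transcription factors were expressed in yeast and captured with glutathione beads. Once given DNA barcodes and pooled alongside a tag-only sample, they were incubated for 30 min at room temperature with 200 nmole of a random double-stranded 16-mer DNA library in Tris/NaCl/DTT/glycerol buffer, then washed, crosslinked (0.1% formaldehyde), proximity-ligated, PCR-amplified and sequenced on an Illumina NextSeq500. The binding signal of each hexamer is its read frequency for a factor divided by its frequency for the tag-only sample.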

ELK1 = biological target: T2, ELK1 (Homo sapiens, UniProt P19419 1-428); details: protein: recombinant; tags: N-terminal GST; dsDNA, one strand shown
T2 sequence: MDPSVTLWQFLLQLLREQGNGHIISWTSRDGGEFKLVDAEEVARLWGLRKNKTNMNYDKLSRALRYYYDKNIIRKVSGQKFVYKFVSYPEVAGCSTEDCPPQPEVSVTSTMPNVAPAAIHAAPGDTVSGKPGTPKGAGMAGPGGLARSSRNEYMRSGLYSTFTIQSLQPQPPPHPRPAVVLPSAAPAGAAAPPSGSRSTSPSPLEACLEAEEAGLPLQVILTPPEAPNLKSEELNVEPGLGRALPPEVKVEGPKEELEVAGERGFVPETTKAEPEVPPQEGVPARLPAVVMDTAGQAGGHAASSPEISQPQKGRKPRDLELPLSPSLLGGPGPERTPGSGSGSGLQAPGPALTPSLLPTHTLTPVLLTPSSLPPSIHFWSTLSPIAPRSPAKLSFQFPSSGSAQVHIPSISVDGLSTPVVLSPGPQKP
Procedure, shortened: as §1

GABPA = biological target: T3, GABPA (Homo sapiens, UniProt Q06546 1-454); details: protein: recombinant; tags: N-terminal GST; dsDNA, one strand shown
T3 sequence: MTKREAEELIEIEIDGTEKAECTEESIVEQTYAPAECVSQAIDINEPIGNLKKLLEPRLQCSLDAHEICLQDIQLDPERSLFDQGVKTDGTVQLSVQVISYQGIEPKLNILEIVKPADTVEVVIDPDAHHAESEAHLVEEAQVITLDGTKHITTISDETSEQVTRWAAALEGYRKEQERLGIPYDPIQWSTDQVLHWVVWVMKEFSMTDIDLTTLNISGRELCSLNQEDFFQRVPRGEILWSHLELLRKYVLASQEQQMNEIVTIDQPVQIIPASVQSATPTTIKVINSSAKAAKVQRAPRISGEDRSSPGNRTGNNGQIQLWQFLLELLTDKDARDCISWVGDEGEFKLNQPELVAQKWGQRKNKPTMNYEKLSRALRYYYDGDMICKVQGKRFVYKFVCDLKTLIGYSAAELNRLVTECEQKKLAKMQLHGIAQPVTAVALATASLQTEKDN
Procedure, shortened: as §1

ERG = biological target: T4, ERG (Homo sapiens, UniProt P11308 1-479); details: protein: recombinant; tags: N-terminal GST; dsDNA, one strand shown
T4 sequence: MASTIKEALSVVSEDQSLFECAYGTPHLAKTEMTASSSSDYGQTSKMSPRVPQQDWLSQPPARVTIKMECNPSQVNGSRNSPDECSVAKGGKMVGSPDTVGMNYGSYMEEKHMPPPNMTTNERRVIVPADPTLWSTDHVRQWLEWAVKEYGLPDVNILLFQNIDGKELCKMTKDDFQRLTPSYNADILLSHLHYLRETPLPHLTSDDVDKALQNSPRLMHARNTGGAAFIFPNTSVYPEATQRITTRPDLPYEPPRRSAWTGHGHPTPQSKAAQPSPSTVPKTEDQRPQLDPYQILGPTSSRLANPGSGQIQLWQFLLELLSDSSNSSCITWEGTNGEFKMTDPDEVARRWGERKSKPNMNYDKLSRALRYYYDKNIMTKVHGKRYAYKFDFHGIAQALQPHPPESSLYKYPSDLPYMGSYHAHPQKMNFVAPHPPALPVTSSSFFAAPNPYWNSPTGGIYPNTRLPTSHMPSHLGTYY
Procedure, shortened: as §1

ELF1 = ELF1 (Homo sapiens, UniProt P32519 1-619); details: protein: recombinant; tags: N-terminal GST; dsDNA, one strand shown
Procedure, shortened: as §1

EHF = biological target: T5, EHF (Homo sapiens, UniProt Q9NZC4 1-300); details: protein: recombinant; tags: N-terminal GST; dsDNA, one strand shown
T5 sequence: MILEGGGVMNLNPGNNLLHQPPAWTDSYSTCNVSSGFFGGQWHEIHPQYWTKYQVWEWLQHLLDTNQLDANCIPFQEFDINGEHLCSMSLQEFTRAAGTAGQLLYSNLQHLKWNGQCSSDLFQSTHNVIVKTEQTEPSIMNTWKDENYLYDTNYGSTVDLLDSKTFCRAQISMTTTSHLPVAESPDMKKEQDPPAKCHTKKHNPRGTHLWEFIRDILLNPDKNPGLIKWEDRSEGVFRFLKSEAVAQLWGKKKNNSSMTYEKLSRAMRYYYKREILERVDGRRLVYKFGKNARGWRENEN
Procedure, shortened: as §1

SPI1 = SPI1 (Homo sapiens, UniProt P17947 1-270); details: protein: recombinant; tags: N-terminal GST; dsDNA, one strand shown
Procedure, shortened: as §1

SPIB = SPIB (Homo sapiens, UniProt Q01892 1-262); details: protein: recombinant; tags: N-terminal GST; dsDNA, one strand shown
Procedure, shortened: as §1

ELK3 = biological target: T6, ELK3 (Homo sapiens, UniProt P41970 1-407); details: protein: recombinant; tags: N-terminal GST; dsDNA, one strand shown
T6 sequence: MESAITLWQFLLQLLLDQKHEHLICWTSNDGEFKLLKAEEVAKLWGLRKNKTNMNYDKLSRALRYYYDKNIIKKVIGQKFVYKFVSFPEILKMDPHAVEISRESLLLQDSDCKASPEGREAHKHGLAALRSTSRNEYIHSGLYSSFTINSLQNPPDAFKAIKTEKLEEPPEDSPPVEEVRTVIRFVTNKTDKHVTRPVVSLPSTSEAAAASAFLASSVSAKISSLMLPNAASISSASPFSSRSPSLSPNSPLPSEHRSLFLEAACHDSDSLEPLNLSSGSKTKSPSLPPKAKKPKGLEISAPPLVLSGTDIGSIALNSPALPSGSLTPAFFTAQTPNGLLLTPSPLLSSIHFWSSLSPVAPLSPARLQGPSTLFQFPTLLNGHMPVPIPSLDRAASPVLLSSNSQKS
Procedure, shortened: as §1

FEV = biological target: T7, FEV (Homo sapiens, UniProt Q99581 1-238); details: protein: recombinant; tags: N-terminal GST; dsDNA, one strand shown
T7 sequence: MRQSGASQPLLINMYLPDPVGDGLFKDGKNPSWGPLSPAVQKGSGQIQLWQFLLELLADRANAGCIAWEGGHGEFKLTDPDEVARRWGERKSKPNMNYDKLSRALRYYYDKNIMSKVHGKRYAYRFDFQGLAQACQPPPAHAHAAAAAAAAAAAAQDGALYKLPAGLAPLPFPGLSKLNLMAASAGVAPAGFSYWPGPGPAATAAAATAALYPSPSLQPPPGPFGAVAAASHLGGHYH
Procedure, shortened: as §1

ETV5 = ETV5 (Homo sapiens, UniProt P41161 1-510); details: protein: recombinant; tags: N-terminal GST; dsDNA, one strand shown
Procedure, shortened: as §1

HSF1 = HSF1 (Homo sapiens, UniProt Q00613 1-529); details: protein: recombinant; tags: N-terminal GST; chain copies: 3; dsDNA, one strand shown
Procedure, shortened: as §1

SPIC = biological target: T8, SPIC (Homo sapiens, UniProt Q8N5J4 1-248); details: protein: recombinant; tags: N-terminal GST; dsDNA, one strand shown
T8 sequence: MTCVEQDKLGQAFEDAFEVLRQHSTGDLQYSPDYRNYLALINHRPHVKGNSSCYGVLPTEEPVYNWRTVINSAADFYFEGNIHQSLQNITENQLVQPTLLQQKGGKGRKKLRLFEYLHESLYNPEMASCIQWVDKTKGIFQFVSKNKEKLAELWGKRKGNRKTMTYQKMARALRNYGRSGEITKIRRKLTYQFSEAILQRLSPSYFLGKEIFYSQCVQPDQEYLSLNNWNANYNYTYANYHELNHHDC
Procedure, shortened: as §1

ELF4 = ELF4 (Homo sapiens, UniProt Q99607 1-663); details: protein: recombinant; tags: N-terminal GST; dsDNA, one strand shown
Procedure, shortened: as §1

ELK4 = biological target: T9, ELK4 (Homo sapiens, UniProt P28324-2 1-405); details: protein: recombinant; tags: N-terminal GST; dsDNA, one strand shown
T9 sequence: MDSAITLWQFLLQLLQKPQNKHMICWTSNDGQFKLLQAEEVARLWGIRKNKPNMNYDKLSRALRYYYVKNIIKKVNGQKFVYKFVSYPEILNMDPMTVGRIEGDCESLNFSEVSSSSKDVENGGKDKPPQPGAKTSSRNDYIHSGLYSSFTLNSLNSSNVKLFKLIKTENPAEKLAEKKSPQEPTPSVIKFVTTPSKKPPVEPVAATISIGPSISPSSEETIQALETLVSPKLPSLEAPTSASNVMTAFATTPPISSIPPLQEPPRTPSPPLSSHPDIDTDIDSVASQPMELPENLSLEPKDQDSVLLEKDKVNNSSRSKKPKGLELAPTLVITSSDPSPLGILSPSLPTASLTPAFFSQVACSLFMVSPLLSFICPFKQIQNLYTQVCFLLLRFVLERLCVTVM
Procedure, shortened: as §1

ETV2 = biological target: T10, ETV2 (Homo sapiens, UniProt O00321 1-342); details: protein: recombinant; tags: N-terminal GST; dsDNA, one strand shown
T10 sequence: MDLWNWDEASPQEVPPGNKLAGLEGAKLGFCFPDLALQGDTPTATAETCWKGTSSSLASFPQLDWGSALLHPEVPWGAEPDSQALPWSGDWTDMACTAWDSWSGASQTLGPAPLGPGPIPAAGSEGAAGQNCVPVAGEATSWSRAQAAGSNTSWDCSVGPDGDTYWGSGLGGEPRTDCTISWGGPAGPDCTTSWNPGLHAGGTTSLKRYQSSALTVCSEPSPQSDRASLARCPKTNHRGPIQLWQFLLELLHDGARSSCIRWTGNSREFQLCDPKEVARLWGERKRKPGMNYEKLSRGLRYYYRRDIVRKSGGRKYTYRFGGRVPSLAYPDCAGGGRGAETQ
Procedure, shortened: as §1

ELF3 = biological target: T11, ELF3 (Homo sapiens, UniProt P78545 1-371); details: protein: recombinant; tags: N-terminal GST; dsDNA, one strand shown
T11 sequence: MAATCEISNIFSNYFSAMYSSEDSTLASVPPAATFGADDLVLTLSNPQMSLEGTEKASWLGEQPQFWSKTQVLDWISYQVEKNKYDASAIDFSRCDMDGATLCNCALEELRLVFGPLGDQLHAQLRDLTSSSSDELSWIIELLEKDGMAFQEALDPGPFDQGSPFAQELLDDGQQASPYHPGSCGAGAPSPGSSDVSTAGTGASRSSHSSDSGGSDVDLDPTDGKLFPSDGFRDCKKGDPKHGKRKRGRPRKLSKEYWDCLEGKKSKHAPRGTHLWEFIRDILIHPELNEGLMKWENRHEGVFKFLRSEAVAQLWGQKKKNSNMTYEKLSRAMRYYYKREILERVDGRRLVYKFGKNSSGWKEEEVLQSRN
Procedure, shortened: as §1

ETV1 = ETV1 (Homo sapiens, UniProt P50549 1-477); details: protein: recombinant; tags: N-terminal GST; dsDNA, one strand shown
Procedure, shortened: as §1

Sequence of ELF1 (P32519 whole entry): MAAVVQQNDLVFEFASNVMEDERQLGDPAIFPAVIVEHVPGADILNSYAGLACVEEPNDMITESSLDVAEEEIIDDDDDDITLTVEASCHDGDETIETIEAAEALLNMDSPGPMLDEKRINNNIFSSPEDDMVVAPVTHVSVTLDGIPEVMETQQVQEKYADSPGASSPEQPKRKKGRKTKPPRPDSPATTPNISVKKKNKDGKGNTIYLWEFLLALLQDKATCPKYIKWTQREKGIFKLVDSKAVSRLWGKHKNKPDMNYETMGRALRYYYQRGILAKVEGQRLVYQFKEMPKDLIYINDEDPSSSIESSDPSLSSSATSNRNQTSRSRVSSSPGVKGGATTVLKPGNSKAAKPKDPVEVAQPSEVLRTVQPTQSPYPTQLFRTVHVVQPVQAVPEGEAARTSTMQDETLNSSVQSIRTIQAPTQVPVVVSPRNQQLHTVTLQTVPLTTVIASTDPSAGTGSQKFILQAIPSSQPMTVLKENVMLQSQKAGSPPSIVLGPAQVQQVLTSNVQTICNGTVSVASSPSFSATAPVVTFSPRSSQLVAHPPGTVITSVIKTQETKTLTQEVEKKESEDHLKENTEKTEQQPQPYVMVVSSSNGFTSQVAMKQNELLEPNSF
Sequence of SPIB (Q01892 whole entry): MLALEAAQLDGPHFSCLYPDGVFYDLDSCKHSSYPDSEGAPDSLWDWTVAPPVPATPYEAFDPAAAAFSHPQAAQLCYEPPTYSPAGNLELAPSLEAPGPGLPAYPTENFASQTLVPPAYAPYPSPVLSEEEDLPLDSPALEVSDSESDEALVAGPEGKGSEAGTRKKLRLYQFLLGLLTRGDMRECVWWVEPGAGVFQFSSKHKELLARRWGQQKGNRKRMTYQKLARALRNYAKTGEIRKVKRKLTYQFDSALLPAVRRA
Sequence of ETV5 (P41161 whole entry): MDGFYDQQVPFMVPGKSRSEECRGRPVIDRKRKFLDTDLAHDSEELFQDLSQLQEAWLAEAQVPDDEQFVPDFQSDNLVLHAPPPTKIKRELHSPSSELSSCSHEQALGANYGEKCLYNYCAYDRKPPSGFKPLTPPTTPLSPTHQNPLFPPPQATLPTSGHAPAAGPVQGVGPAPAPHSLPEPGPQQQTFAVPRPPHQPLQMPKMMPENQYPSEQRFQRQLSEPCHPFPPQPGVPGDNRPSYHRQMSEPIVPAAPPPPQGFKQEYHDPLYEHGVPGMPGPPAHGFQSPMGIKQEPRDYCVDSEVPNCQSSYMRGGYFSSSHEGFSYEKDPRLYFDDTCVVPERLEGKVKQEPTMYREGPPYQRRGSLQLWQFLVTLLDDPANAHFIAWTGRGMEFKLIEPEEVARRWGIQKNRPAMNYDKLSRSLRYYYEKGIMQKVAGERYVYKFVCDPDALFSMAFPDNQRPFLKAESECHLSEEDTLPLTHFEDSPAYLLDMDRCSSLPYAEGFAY
Sequence of ELF4 (Q99607 whole entry): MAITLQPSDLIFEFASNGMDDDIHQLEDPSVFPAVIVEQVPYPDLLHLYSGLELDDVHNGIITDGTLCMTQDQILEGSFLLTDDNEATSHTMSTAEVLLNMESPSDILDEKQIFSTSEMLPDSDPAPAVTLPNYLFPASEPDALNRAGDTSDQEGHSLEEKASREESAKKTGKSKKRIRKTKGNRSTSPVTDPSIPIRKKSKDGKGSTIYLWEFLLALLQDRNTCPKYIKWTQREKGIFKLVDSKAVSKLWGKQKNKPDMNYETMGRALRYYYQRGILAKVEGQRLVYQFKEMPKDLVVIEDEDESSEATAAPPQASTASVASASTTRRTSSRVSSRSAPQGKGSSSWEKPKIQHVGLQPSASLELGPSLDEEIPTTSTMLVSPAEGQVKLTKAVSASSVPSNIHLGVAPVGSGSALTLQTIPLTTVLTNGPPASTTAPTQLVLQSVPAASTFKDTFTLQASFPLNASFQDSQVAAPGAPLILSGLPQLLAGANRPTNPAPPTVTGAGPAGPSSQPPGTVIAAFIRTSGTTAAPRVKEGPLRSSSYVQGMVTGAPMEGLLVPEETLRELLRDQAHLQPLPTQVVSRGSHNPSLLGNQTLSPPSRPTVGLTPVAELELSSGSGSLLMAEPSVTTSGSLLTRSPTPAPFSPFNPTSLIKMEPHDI
Sequence of ETV1 (P50549 whole entry): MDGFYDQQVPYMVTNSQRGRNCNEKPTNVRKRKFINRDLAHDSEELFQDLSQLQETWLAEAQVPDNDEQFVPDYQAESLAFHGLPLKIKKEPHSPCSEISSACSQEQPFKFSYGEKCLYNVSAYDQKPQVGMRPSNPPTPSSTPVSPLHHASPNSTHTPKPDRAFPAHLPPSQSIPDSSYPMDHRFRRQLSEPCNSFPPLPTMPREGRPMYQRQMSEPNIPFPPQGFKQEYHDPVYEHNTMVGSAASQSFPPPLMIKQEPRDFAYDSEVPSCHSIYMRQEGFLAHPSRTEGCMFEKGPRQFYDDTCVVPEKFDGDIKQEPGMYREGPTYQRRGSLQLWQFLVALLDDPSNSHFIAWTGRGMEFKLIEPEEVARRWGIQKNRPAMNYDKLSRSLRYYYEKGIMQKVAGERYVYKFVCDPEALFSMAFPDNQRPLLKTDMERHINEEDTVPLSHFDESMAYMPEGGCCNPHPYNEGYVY
Sequence of HSF1 (Q00613 whole entry): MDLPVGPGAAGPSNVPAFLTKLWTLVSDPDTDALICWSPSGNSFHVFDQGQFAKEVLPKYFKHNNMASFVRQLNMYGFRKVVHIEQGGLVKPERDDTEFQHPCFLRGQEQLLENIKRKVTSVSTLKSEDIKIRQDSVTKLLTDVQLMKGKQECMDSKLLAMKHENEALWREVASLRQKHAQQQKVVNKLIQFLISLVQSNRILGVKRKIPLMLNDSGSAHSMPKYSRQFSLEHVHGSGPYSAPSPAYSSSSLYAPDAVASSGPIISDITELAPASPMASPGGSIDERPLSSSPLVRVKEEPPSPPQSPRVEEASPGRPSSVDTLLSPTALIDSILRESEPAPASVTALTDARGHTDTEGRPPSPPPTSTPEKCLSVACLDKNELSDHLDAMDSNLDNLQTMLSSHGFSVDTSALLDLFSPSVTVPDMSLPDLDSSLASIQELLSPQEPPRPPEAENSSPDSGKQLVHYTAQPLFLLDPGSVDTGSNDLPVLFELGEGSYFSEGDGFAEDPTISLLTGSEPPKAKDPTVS

With GTTCAA the binding signal (FLI1) was 1.07 fold enrichment (6-mer frequency, TF over GST control), the binding signal (ELK1) was 1.18 fold enrichment (6-mer frequency, TF over GST control) and the binding signal (GABPA) was 1.17 fold enrichment (6-mer frequency, TF over GST control). For the same sequence, the binding signal (ERG) was 1.14 fold enrichment (6-mer frequency, TF over GST control), the binding signal (ELF1) was 1.16 fold enrichment (6-mer frequency, TF over GST control) and the binding signal (EHF) was 1.18 fold enrichment (6-mer frequency, TF over GST control). For the same sequence, the binding signal (SPI1) was 1.19 fold enrichment (6-mer frequency, TF over GST control), the binding signal (SPIB) was 1.19 fold enrichment (6-mer frequency, TF over GST control) and the binding signal (ELK3) was 1.13 fold enrichment (6-mer frequency, TF over GST control). For the same sequence, the binding signal (FEV) was 1.08 fold enrichment (6-mer frequency, TF over GST control), the binding signal (ETV5) was 1.14 fold enrichment (6-mer frequency, TF over GST control) and the binding signal (HSF1) was 1.03 fold enrichment (6-mer frequency, TF over GST control). For the same sequence, the binding signal (SPIC) was 1.15 fold enrichment (6-mer frequency, TF over GST control), the binding signal (ELF4) was 1.15 fold enrichment (6-mer frequency, TF over GST control) and the binding signal (ELK4) was 1.16 fold enrichment (6-mer frequency, TF over GST control). The binding signal (ETV2) was 1.05 fold enrichment (6-mer frequency, TF over GST control), the binding signal (ELF3) was 1.22 fold enrichment (6-mer frequency, TF over GST control) and the binding signal (ETV1) was 1.23 fold enrichment (6-mer frequency, TF over GST control).

Source: PMC7862700, “An all-to-all approach to the identification of sequence-specific readers for epigenetic DNA modifications on cytosine”
